We go through 35 molecules from PubChem BioAssay.

Activity calls are given as the source filed them.

Chain of NADPH oxidase 4 (Homo sapiens) (Q9NPH5 whole entry, looked up): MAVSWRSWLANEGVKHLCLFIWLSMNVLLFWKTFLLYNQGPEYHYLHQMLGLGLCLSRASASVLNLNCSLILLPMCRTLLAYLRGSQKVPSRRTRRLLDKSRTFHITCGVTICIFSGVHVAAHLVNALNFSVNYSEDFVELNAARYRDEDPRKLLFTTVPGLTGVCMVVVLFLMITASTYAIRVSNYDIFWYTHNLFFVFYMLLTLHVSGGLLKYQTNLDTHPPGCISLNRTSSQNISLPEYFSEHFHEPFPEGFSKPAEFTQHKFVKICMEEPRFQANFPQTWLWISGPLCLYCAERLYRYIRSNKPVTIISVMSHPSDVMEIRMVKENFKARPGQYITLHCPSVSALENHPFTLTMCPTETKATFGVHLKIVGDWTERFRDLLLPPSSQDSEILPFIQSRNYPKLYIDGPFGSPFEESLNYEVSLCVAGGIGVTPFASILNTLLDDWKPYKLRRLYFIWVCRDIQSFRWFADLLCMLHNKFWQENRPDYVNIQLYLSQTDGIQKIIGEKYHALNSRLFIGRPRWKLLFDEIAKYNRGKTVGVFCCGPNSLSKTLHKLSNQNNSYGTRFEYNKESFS

For one assay, the target named is NADPH oxidase 2 (Homo sapiens) (UniProt P04839). In words: compounds shifting NOX2 Amplex Red fluorescence – cell-based, HEK293-NOX2, PMA-stimulated, NOX inhibitor project, primary screen (AID 1159). Further: test concentration not given here. As to conditions: 45 min, higher = more signal, called active from +8 up or from −8 down.
Chain of NADPH oxidase 2 (Homo sapiens) (P04839 whole entry, looked up): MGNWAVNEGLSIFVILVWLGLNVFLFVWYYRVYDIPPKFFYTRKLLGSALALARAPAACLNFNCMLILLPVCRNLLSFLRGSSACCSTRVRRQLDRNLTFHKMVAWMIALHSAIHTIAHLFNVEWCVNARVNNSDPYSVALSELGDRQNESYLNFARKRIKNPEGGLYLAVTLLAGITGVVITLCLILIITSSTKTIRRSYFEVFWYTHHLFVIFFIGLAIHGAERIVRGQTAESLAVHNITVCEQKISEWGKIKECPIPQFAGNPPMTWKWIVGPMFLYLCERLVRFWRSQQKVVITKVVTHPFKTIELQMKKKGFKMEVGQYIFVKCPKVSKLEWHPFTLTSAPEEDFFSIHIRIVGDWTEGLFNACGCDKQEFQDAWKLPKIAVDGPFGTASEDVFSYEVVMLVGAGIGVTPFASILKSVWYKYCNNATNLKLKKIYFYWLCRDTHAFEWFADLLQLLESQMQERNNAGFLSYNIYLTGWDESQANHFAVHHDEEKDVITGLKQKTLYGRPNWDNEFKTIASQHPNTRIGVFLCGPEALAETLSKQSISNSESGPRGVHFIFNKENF
For the molecule `O=C1OCCC/C=C\[C@H]2OC34C=CCN(c5ccc6ccccc6c5)C(=O)[C@H]3N(CCCCCO)C(=O)[C@@H]4C12` (stereo partly specified), the z-score is 0.814 (inactive). Regarding `CC(C)CNC(=O)[C@@]1(Cc2ccccc2I)c2ccccc2C(=O)N(Cc2ccccc2C(F)(F)F)[C@H]1c1ccc(CO)cc1`, the z-score was 0.285 (inactive). In the case of `C#CCOc1ccc(C[C@@H](C(=O)OC)N(CC#C)[C@@H](/C=C/C2CC2)[C@H](O)Cc2ccccc2)cc1`, the z-score was -0.0591 (inactive). Turning to `CCOC(=O)[C@H]1C/C=C/C[C@H](C(=O)OCC)C(=O)O[C@H]2[C@@H](OC)O[C@H](CO)[C@@H](OC(=O)c3ccc(Br)cc3)[C@@H]2OC1=O`, the z-score was -1.81 (inactive). In the case of `O=C1[C@@]23C=C(Br)[C@H](C[C@@H]2COC3)[C@]12CO2`, the z-score is 0.447 (inactive). The same measure, in the same setting: as for `O=C1NC(=O)C2C1C=CC(C(O)c1ccc(-c3ccccc3)s1)N2Nc1ccc(Cl)cc1Cl` (stereo unspecified), the figure is 0.964 (inactive); as for `C=C(C(=O)CC[C@H](OC(C)=O)c1ccccc1OCCO)C(C)C`, -5.71 (inactive); as for `O=C1C2C=CC(C(O)COCc3ccccc3)N(Nc3ccc([N+](=O)[O-])cc3)C2C(=O)N1c1ccccc1` (stereo unspecified), -0.51 (inactive).

As to `COCC(=C=CC[C@H](O)c1cccc(OCCO)c1)CCO`, the z-score is -1.67 (inactive). As for `NCCCCCCNC(=O)[C@H]1C[C@H]2C(=O)N[C@@H](Cc3ccccc3)C(=O)N2[C@H]1c1cccc(OCCO)c1`, the z-score was 0.997 (inactive).

On to `CCCCCN1CC=CC23O[C@@H]4C=CCOC(=O)[C@@H]4[C@H]2C(=O)N(C(C)CO)[C@@H]3C1=O` (stereo partly specified), for which the z-score is 0.503 (inactive). Turning to `CC(c1ccccc1)C(O)C1C=CC2C(=O)N(C)C(=O)C2N1NC(=O)OC(C)(C)C` (stereo unspecified), the z-score was -0.326 (inactive). Take `COCCCNC(=O)[C@@H]1c2ccccc2C(=O)N(Cc2ccccc2)[C@H]1c1ccc(CO)cc1`: the z-score is -0.694 (inactive). Consider `COCCOC(=O)N1C(=O)[C@@]2(c3cc(C#CCCO)ccc31)[C@H](c1ccc(OCCO)cc1)N1[C@H](c3ccccc3)[C@H](c3ccccc3)OC(=O)[C@H]1[C@@H]2C(N)=O`, for which the z-score was 1.93 (inactive). As for `COc1ccc(C(=O)Nc2ccc(CN3C(=O)[C@]4(O[C@H](CC(=O)N5CCC[C@H]5CO)[C@@H]([Si](C)(C)c5ccc(OC)cc5)[C@@H]4C)c4ccccc43)cc2)cc1`, the z-score is 2.62 (inactive). `C=CC[C@]1(C(N)=O)COC(c2ccc(OCCCO)cc2)=N1`: the z-score was -2.3 (inactive).

For the molecule `COC(=O)[C@@]1(Cc2ccccc2)[C@H]2c3cc(C(=O)N(C)C)n(CCc4c[nH]c5ccc(O)cc45)c3C[C@H]2CN1C(=O)c1ccccc1`, the z-score is -2.52 (inactive). Consider `COc1ccc(C#Cc2ccc3c(c2)[C@]2(C(=O)N3)[C@H](c3ccc(O)cc3)N3[C@H](c4ccccc4)[C@H](c4ccccc4)OC(=O)[C@H]3[C@@H]2C(=O)N2CCc3cc(OC)c(OC)cc3C2)cc1`, for which the z-score is 1.12 (inactive).

In the case of `O=C1OCCC=C[C@H]2OC34C=CCN(Cn5nnc6ccccc65)C(=O)[C@H]3N(CCO)C(=O)[C@@H]4C12` (stereo partly specified), the z-score is 1.55 (inactive). With `CC(C)Cc1ccc(CN2CC[C@@H](N)C2)cc1`, the z-score was -0.0323 (inactive). For `C[N+](C)(C)CCCCCCNC(=O)[C@H]1C[C@H]2C(=O)N[C@@H](Cc3ccccc3)C(=O)N2[C@H]1c1cccc(OCCO)c1`, the z-score is 1.78 (inactive). For the molecule `CO[C@H]1O[C@H](CO)[C@@H](OC(=O)Nc2ccc(Oc3ccccc3)cc2)[C@H](OC(=O)Nc2ccc3c(c2)OCO3)[C@@H]1OC(=O)Nc1ccc2c(c1)OCO2`, the z-score was 1.24 (inactive).

As to `C=C(CCCC)/C(=C/C[C@@H](OC(C)=O)c1ccccc1OCCO)c1cc(C(=O)OC)ccc1OC`, the z-score is 1.27 (inactive). Take `C=CCC(OC(C)=O)[C@@H]1[C@@H](N(Cc2cc3ccccc3o2)C(=O)Cc2ccc(OC)cc2)c2cc(OCCCO)ccc2N1C(=O)c1ccc2ccccc2c1` (stereo partly specified): the z-score was -1.16 (inactive). Take `O=C1C2C=CC(C(O)c3c(F)cccc3Cl)N(Nc3ccccc3F)C2C(=O)N1c1ccccc1` (stereo unspecified): the z-score is -1.43 (inactive).

With `CN(C)C(=O)[C@]1(Cc2ccccc2)N=C(c2ccc(OCCCO)cc2)O[C@@H]1c1ccccc1N=[N+]=[N-]`, the z-score was -1.46 (inactive).

The next assay addresses NADPH oxidase 4 (Homo sapiens) (UniProt Q9NPH5). In words: compounds shifting NOX4 Amplex Red fluorescence – cell-based, HEK293-NOX4, tetracycline-induced, NOX inhibitor project, primary screen (AID 1160). The settings on record: HEK293-NOX4, Amplex Red H2O2 fluorescence, 45 min; higher = more signal, called active from +8 up or from −8 down.
Turning to `O=C(CS)NCCCCCNC(=O)[C@@H]1C[C@@H]2C(=O)NCC(=O)N2[C@@H]1c1cccc(OCCO)c1`, the z-score is 1.06 (inactive). On the same count and under the same terms, as for `O=C(CS)NCCCCCNC(=O)[C@H]1C[C@H]2C(=O)NCC(=O)N2[C@H]1c1cccc(OCCO)c1`, the figure is 1.08 (inactive).

With `CN(C)CCCCNC(=O)[C@@H]1C[C@@H]2C(=O)N[C@@H](CCCCN)C(=O)N2[C@@H]1c1ccc(O)cc1`, the z-score is 1.28 (inactive). As to `COc1ccc(CCNC(=O)[C@@]2(C)c3ccccc3C(=O)N(c3ccc(C)cn3)[C@H]2c2ccc(CO)cc2)cc1`, the z-score was -0.78 (inactive). Take `O=C(NCCN1CCOCC1)[C@@H]1c2ccccc2C(=O)N(Cc2cc(C(F)(F)F)cc(C(F)(F)F)c2)[C@H]1c1ccc(CO)cc1`: the z-score was 0.271 (inactive). With `O=C(NCc1ccccc1)[C@@H]1c2ccccc2C(=O)N(C2Cc3ccccc3C2)[C@H]1c1ccc(CO)cc1`, the z-score is -1.3 (inactive). With `COCCOC(=O)N1C(=O)[C@@]2(c3cc(C#CC4(O)CCCCCC4)ccc31)[C@H](C(=O)Nc1nc3ccccc3s1)[C@H]1C(=O)O[C@H](c3ccccc3)[C@H](c3ccccc3)N1[C@@H]2c1ccccc1OCCO`, the z-score is 0.572 (inactive).

On to `CC1CC/C=C\[C@H]2OC34C=CCN(c5ccc6ccccc6c5)C(=O)[C@H]3N(CCO)C(=O)[C@@H]4C2C(=O)O1` (stereo partly specified), for which the z-score was 1.04 (inactive). On the same count and under the same terms, with `O=C1O[C@@H](c2ccccc2)[C@@H](c2ccccc2)N2[C@@H](c3ccc(OCCO)cc3)[C@]3(C(=O)Nc4ccc(C#CCCO)cc43)[C@@H](C(=O)NC[C@H](O)c3ccccc3)[C@H]12` the figure was 1.71 (inactive). For the molecule `O=C1OCCC/C=C\[C@H]2OC34C=CCN(c5ccc6ccccc6c5)C(=O)[C@H]3N(CCCCCO)C(=O)[C@@H]4C12` (stereo partly specified), the z-score is -0.15 (inactive). Turning to `CC(C)CNC(=O)[C@@]1(Cc2ccccc2I)c2ccccc2C(=O)N(Cc2ccccc2C(F)(F)F)[C@H]1c1ccc(CO)cc1`, the z-score was 0.0405 (inactive). As to `C#CCOc1ccc(C[C@@H](C(=O)OC)N(CC#C)[C@@H](/C=C/C2CC2)[C@H](O)Cc2ccccc2)cc1`, the z-score is 0.763 (inactive). On the same count and under the same terms, as for `CCOC(=O)[C@H]1C/C=C/C[C@H](C(=O)OCC)C(=O)O[C@H]2[C@@H](OC)O[C@H](CO)[C@@H](OC(=O)c3ccc(Br)cc3)[C@@H]2OC1=O`, the figure is -0.145 (inactive); as for `O=C1[C@@]23C=C(Br)[C@H](C[C@@H]2COC3)[C@]12CO2`, -1.92 (inactive); as for `O=C1NC(=O)C2C1C=CC(C(O)c1ccc(-c3ccccc3)s1)N2Nc1ccc(Cl)cc1Cl` (stereo unspecified), -3.15 (inactive). Turning to `C=C(C(=O)CC[C@H](OC(C)=O)c1ccccc1OCCO)C(C)C`, the z-score is -2.22 (inactive).

Regarding `O=C1C2C=CC(C(O)COCc3ccccc3)N(Nc3ccc([N+](=O)[O-])cc3)C2C(=O)N1c1ccccc1` (stereo unspecified), the z-score was -0.338 (inactive). Consider `COCC(=C=CC[C@H](O)c1cccc(OCCO)c1)CCO`, for which the z-score is -0.625 (inactive). For the molecule `NCCCCCCNC(=O)[C@H]1C[C@H]2C(=O)N[C@@H](Cc3ccccc3)C(=O)N2[C@H]1c1cccc(OCCO)c1`, the z-score was 0.736 (inactive). Still for that read-out and setting: with `CCCCCN1CC=CC23O[C@@H]4C=CCOC(=O)[C@@H]4[C@H]2C(=O)N(C(C)CO)[C@@H]3C1=O` (stereo partly specified) the figure was 0.306 (inactive).

For `CC(c1ccccc1)C(O)C1C=CC2C(=O)N(C)C(=O)C2N1NC(=O)OC(C)(C)C` (stereo unspecified), the z-score was -0.289 (inactive). On to `COCCCNC(=O)[C@@H]1c2ccccc2C(=O)N(Cc2ccccc2)[C@H]1c1ccc(CO)cc1`, for which the z-score is 0.572 (inactive). `COCCOC(=O)N1C(=O)[C@@]2(c3cc(C#CCCO)ccc31)[C@H](c1ccc(OCCO)cc1)N1[C@H](c3ccccc3)[C@H](c3ccccc3)OC(=O)[C@H]1[C@@H]2C(N)=O`: the z-score is -0.511 (inactive). Same read-out and setting: as for `COc1ccc(C(=O)Nc2ccc(CN3C(=O)[C@]4(O[C@H](CC(=O)N5CCC[C@H]5CO)[C@@H]([Si](C)(C)c5ccc(OC)cc5)[C@@H]4C)c4ccccc43)cc2)cc1`, the figure is 1.45 (inactive). Still for that read-out and setting: as for `C=CC[C@]1(C(N)=O)COC(c2ccc(OCCCO)cc2)=N1`, the figure is 0.13 (inactive). Turning to `COC(=O)[C@@]1(Cc2ccccc2)[C@H]2c3cc(C(=O)N(C)C)n(CCc4c[nH]c5ccc(O)cc45)c3C[C@H]2CN1C(=O)c1ccccc1`, the z-score is -7 (inactive). As for `COc1ccc(C#Cc2ccc3c(c2)[C@]2(C(=O)N3)[C@H](c3ccc(O)cc3)N3[C@H](c4ccccc4)[C@H](c4ccccc4)OC(=O)[C@H]3[C@@H]2C(=O)N2CCc3cc(OC)c(OC)cc3C2)cc1`, the z-score is 0.579 (inactive).

As to `O=C1OCCC=C[C@H]2OC34C=CCN(Cn5nnc6ccccc65)C(=O)[C@H]3N(CCO)C(=O)[C@@H]4C12` (stereo partly specified), the z-score is 1.22 (inactive). Take `CC(C)Cc1ccc(CN2CC[C@@H](N)C2)cc1`: the z-score was -0.535 (inactive). As for `C[N+](C)(C)CCCCCCNC(=O)[C@H]1C[C@H]2C(=O)N[C@@H](Cc3ccccc3)C(=O)N2[C@H]1c1cccc(OCCO)c1`, the z-score is 0.576 (inactive). In the case of `CO[C@H]1O[C@H](CO)[C@@H](OC(=O)Nc2ccc(Oc3ccccc3)cc2)[C@H](OC(=O)Nc2ccc3c(c2)OCO3)[C@@H]1OC(=O)Nc1ccc2c(c1)OCO2`, the z-score is -0.397 (inactive).

`C=C(CCCC)/C(=C/C[C@@H](OC(C)=O)c1ccccc1OCCO)c1cc(C(=O)OC)ccc1OC`: the z-score was 0.282 (inactive).

`C=CCC(OC(C)=O)[C@@H]1[C@@H](N(Cc2cc3ccccc3o2)C(=O)Cc2ccc(OC)cc2)c2cc(OCCCO)ccc2N1C(=O)c1ccc2ccccc2c1` (stereo partly specified): the z-score was -1.26 (inactive).

In the case of `O=C1C2C=CC(C(O)c3c(F)cccc3Cl)N(Nc3ccccc3F)C2C(=O)N1c1ccccc1` (stereo unspecified), the z-score was -4.43 (inactive).

`CN(C)C(=O)[C@]1(Cc2ccccc2)N=C(c2ccc(OCCCO)cc2)O[C@@H]1c1ccccc1N=[N+]=[N-]`: the z-score was -0.242 (inactive).
